# proKLK7 act: proKLK7 zymogen activators, primary screen, biochemical, fluorescence intensity; 0.9% of 370,000 active; purified proKLK7, EDANS-DABCYL substrate fluorescence; 100% is mature enzyme control, 0% vehicle; Kallikrein-7 (Homo sapiens), P49862; activation, % at 7 µM;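 active = activation above the mean of all tested compounds plus 3 SD, computed per campaign excluding outliers beyond control limits, cut at about 13% in these data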
# Target sequence (P49862 whole entry, looked up): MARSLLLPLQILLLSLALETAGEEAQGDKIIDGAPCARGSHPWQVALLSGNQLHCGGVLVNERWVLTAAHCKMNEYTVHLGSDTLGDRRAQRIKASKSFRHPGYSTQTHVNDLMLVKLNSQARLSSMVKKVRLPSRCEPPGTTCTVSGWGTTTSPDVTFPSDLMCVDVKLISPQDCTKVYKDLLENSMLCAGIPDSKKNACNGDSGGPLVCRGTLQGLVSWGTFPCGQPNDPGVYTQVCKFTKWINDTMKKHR
# MsrA inhibitor: bovine MsrA enzyme inhibitors, primary screen, biochemical, absorbance, HTS; Methionine sulfoxide reductase A (Bos taurus); purified bovine MsrA, absorbance read-out; inhibition, % at 15.5 µM; 0.75% of 360,000 active; AID 651718, 2012; in the data active = inhibition above about 4.5%;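 also: 0% = vehicle wells with enzyme and 100% = reference inhibitor wells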
# SMARCA2 act: SMARCA2 (BRM) function activators, primary screen, cell-based, luminescence, high throughput. MG213 cells, MMTV-luciferase reporter, dexamethasone, overnight. activation, % at 9.1 µM. 1% of 370,000 active; in the data active = activation above about 7.8%;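 also: 0% = vehicle wells and 100% = reference activator wells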
# MsrA act: bovine MsrA enzyme activators, primary screen, biochemical, absorbance, HTS; activation, % at 10.6 µM; Methionine sulfoxide reductase A (Bos taurus); purified bovine MsrA, absorbance read-out; 0.3% of 360,000 active; in the data active = activation above about 7.5%;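 also: 0% = vehicle and 100% = reference activator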
# proKLK7 act conf: proKLK7 zymogen activators, confirmation, biochemical, fluorescence intensity, triplicate; shares compounds with proKLK7 act; purified proKLK7, EDANS-DABCYL substrate fluorescence; scaled: vehicle 0, mature enzyme 100; activation, % at 7 µM; 68% of 3,200 active; AID 686949, 2013;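 active = activation, as change over the incubation, above the mean of all tested compounds plus 3 SD, cut at about 13% in these data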
# EDANS interfere: EDANS-DABCYL substrate optical interference, artefact control for kallikrein-7 zymogen activator project, biochemical, fluorescence intensity, high throughput | shares compounds with proKLK7 act | no enzyme, 4 h; solvent 0%, active enzyme control 100% | activation, % at 7 µM | 80% of 3,200 active | AID 686952, 2013;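 active = activation above the all-compound mean plus 3 SD, ignoring values outside control-based bounds, cut at about 4.8% in these data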;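 also: value is the 4 h activation minus the activation read at time zero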
# K7 EDANS ctr: optically interferes with EDANS-DABCYL fluorescence, kallikrein-7 activator counter-screen. AID 720493. EC50, µM. 20% of 250 active. shares compounds with proKLK7 act. EDANS-DABCYL peptide fluorescence interference, no enzyme;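 active = compounds that raise the fluorescence signal in this interference counterscreen, with EC50 at or below 10 µM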;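 also: intact quenched peptide substrate alone read at 355 nm excitation and 520 nm emission; signal is fluorescence gain from T0 to T4 after four hours at room temperature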
# * hit, by the source's call; i = inactive; / = no result shown. The list is not random: actives were taken first. Their share in the collection is about 2.8%.
SMILES,proKLK7 act,MsrA inhibitor,SMARCA2 act,MsrA act,proKLK7 act conf,EDANS interfere,others
CCCCCn1c(=NC(=O)c2cccnc2)c(C#N)cc2c(=O)n3cccc(C)c3nc21,-12,1,-2,2,/,/,
COc1ccc(CC(=O)N/N=C/c2cccs2)cc1OC,0,1,-2,-2,/,/,
CCOc1cc2[nH]c(=S)n(CCOC)c(=O)c2cc1OCC,0,1,1,0,/,/,
CCC(C)NC(=O)CN1c2cccc3cccc(c23)S1(=O)=O (stereo not given),14*,0,-2,-6,6,9.6*,
CC1CN(C(=O)c2cc3c(=O)n4ccccc4nc3n2C)CC(C)O1 (stereo not given),79*,2,-3,-4,75*,71*,
CC(C)C(=O)N1CCC1(C)C(=O)Nc1nc2ccccc2[nH]1 (stereo not given),0,1,2,-2,/,/,
CCC(CC)COC(=O)C1=C(C)NC(=O)NC1c1cc(OC)ccc1OC (stereo not given),52*,0,-2,0,1,2,
O=c1cc(NCCCO)c2ccccc2o1,0,1,-3,-1,/,/,
O=c1oc2c(O)cccc2cc1-c1nc2ccccc2[nH]1,46*,0,6,-4,75*,67*,
OC(c1ccc(-c2ccccc2)cc1)c1ncc(-c2ccc(F)cc2)[nH]1 (stereo not given),1,-2,-2,-7,/,/,
Cc1ccccc1-n1c(=O)c(C#N)cc2c(=O)n3ccccc3nc21,13*,2,-2,-1,71*,73*,
Cc1cc(Cl)c2oc(C(=O)N(C)CCCCN3CCOCC3)c(C)c2c1,0,-1,0,-3,/,/,
O=[N+]([O-])c1ccc(O)c(C=Nc2ccc3nc(-c4ccccc4)[nH]c3c2)c1,65*,2,3,-2,57*,63*,
COC(=O)c1ccc(C(=O)OC)c(NC(=O)CSCC(=O)O)c1,0,-1,-1,-3,/,/,
COC(=O)C1=C(C)N(C)C(=O)NC1c1cc2c(cc1[N+](=O)[O-])OCO2 (stereo not given),4,1,-1,-11,/,/,
O=C1c2ccccc2NC(c2ccco2)N1NS(=O)(=O)c1ccccc1 (stereo not given),14*,2,-3,-5,3,4.8*,
COc1ccc2nccc(C(N)=O)c2c1,13*,0,3,-3,26*,26*,
CCOC(=O)COc1ccc2nsnc2c1Cl,38*,2,1,-3,37*,41*,
COCc1[nH]nc2c1C(c1cccc(C(F)(F)F)c1)NC2=O (stereo not given),0,1,-4,/,/,/,
CCOC(=O)C1CCCN(C(=O)c2cc(-c3ccco3)nc3ccccc23)C1 (stereo not given),31*,1,1,-2,31*,34*,
CCOC(=O)c1ccc(Nc2ccc(C(C)=O)cc2)cc1,-1,1,4,-5,/,/,
Cc1ccc(OC(C)C(=O)N2CCc3ccccc32)c([N+](=O)[O-])n1 (stereo not given),0,0,0,-5,/,/,
CC(=O)Nc1cncc(-c2ccccc2F)n1,0,1,0,-2,/,/,
CCSC1=NSC2=NC(=O)/C(=C\c3coc4ccccc4c3=O)C(=N)N12,-2,1,0,-1,/,/,
COc1ccc(CNC(=O)C[C@H]2C[C@H](C(=O)N3CCOCC3)[C@@]3(C)c4[nH]c5cc(-c6ccco6)ccc5c4CCN3C2=O)cc1OC,100*,1,5,-7,57*,64*,
SMILES,proKLK7 act,MsrA inhibitor,SMARCA2 act,MsrA act,proKLK7 act conf,EDANS interfere,others
CCOC(=O)c1cc2c(=O)n3cccc(C)c3nc2n(Cc2ccco2)c1=NC(=O)c1ccccc1,24*,2,-2,-5,37*,36*,
COc1ccc(OC)c(C(c2c(O)nc(SC)[nH]c2=O)c2c(O)nc(SC)[nH]c2=O)c1,13*,0,-1,-5,15*,15*,
Cc1csc2c(=O)sc(NC(=O)c3ccc(F)cc3)nc12,0,-1,-2,1,/,/,
C=CCN1C(=O)[C@H](CC(=O)NCCCC)[C@@]2(C(=O)OCC)CCCC=C12,0,/,-2,/,/,/,
COC(=O)c1ccccc1Oc1cc(C(F)(F)F)nc(-c2ccccn2)n1,1,-1,-1,-3,/,/,
CC1=CC2=C(C=O)C(=O)C(C)(O)C(O)C2=CO1 (stereo not given),21*,2,-5,-5,29*,27*,
O=C(NCc1ccco1)c1cc(-c2cccc(Cl)c2)on1,1,0,-1,1,/,/,
Cc1ccccc1Cn1cc(NC(=O)c2nn(C)cc2Cl)cn1,-1,1,-1,-4,/,/,
CCNC(=O)COC(=O)c1cc(-c2ccc(OC)cc2)nc2ccccc12,174*,2,5,-4,208*,260*,
N#Cc1c(N2CCOCC2)nc(N)c2c(N)nc3c(c12)CC(CCl)O3 (stereo not given),73*,1,2,-2,76*,19*,K7 EDANS ctr=>70
COc1ccc(NC(=O)C2(C)CCN2CCc2ccccc2)cc1OC (stereo not given),0,0,-6,-1,/,/,
CCc1ccc(S(=O)(=O)NCCc2cn3ccc(C)cc3n2)s1,0,0,1,-3,/,/,
Nc1cccc2c1C(=O)N(C(=O)c1cccc(S(=O)(=O)N3CCCC3)c1)C2=O,32*,1,-2,1,190*,196*,
CCOC(=O)c1cc([N+](=O)[O-])cc([N+](=O)[O-])c1Sc1ncnc2nc[nH]c12,0,2,-1,5,/,/,
N#Cc1c(NC(=O)COC(=O)c2nccnc2N)sc2c1CCCC2,17*,0,0,-1,16*,13*,K7 EDANS ctr=>70
COc1cccc(C(C(=O)NCc2ccccc2)N2CCN(c3cccc(C)c3C)CC2)c1OC (stereo not given),0,0,-6,/,/,/,
O=c1c2ccccc2c(/C=N/NS(=O)(=O)c2ccccc2)c(O)n1-c1ccccn1,46*,2,-5,-12,92*,94*,
Cc1ccc(S(=O)(=O)NC(CC(C)C)C(=O)Oc2ccc3c4c(c(=O)oc3c2)CCC4)cc1 (stereo not given),49*,0,-2,-7,90*,77*,
CC(C)CC1=NN2C(=N)/C(=C\c3coc4ccccc4c3=O)C(=O)N=C2S1,24*,1,0,-3,24*,23*,

# Screening results as filed in PubChem BioAssay.
